Experimental findings from PubChem BioAssay (EPA / NIEHS) are described below.

Several values for one entry are separate records, joined by “and”; a condition that tells them apart may be missing. Identical values can stand only once. Records with an inconclusive call do not appear. Where a structure was tested more than once in an assay, its records may differ in their call. Activity calls are given as the source filed them. Rule for the calls, unless noted: active = hit-call score of the fitted dose curve at least 0.9, where 1 is the maximum; inactive = score below 0.9.

Read-out in assay [1]: Signal transducer and activator of transcription 3 (Homo sapiens) (UniProt P40763)
The assay is described as follows: LTEA_HepaRG_STAT3: Life Technologies and Expression Analysis (LTEA) Assay for Signal transducer and activator of transcription (STAT3) using HepaRG (AID 2283529). The settings on record: mRNA level, 48 h; actives raise or lower the signal. The gist of the method: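 Differentiated HepaRG cells, serum-free induction medium, dosed 48 h in duplicate, 8 half-log concentrations from 100 uM in 0.5% DMSO. STAT3 mRNA by qRT-PCR, normalised to ACTB, GAPDH, POLR2A; bidirectional fit versus DMSO.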

Read-out in assay [2]: solute carrier (SLCO1B1), SLCO1B1 (gene 10599)
The assay is described as follows: LTEA_HepaRG_SLCO1B1: Life Technologies and Expression Analysis (LTEA) Assay for solute carrier (SLCO1B1) using HepaRG (AID 2283530). The settings on record: mRNA level, 48 h; actives raise or lower the signal. In outline: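 SLCO1B1 transcript levels were quantified by TaqMan qRT-PCR using three housekeeping genes for normalization. This followed 48 h chemical exposure (100 uM top, half-log, 8 points, 0.5% DMSO) of HepaRG liver cells, with gain or loss fitted relative to DMSO.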

Read-out in assay [3]: sulfotransferase 2A1 (SULT2A1), SULT2A1 (gene 6822)
The assay is described as follows: LTEA_HepaRG_SULT2A1: Life Technologies and Expression Analysis (LTEA) Assay for sulfotransferase 2A1 (SULT2A1) using HepaRG (AID 2283531). The settings on record: mRNA level, 48 h; actives raise or lower the signal. The gist of the method: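 Expression change of SULT2A1, by qRT-PCR with three housekeeping-gene normalization, was scored bidirectionally versus DMSO. Cells: differentiated HepaRG, dosed in duplicate for 48 h across 8 points, highest 100 µM, half-log dilution, 0.5% DMSO.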

Read-out in assay [4]: Transforming Growth Factor (TGFA), TGFA (gene 7039)
Description: LTEA_HepaRG_TGFA: Life Technologies and Expression Analysis (LTEA) Assay for Transforming Growth Factor (TGFA) using HepaRG (AID 2283532). The note with it: mRNA level, 48 h; actives raise or lower the signal. In outline:
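Differentiated HepaRG cells exposed 48 hours in serum-free induction medium, 0.5% DMSO vehicle, 8-point half-log series from 100 uM, in duplicate. TGFA mRNA by TaqMan qRT-PCR, normalised to ACTB, GAPDH, POLR2A; bidirectional fit versus DMSO.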

Read-out in assay [5]: Transforming Growth Factor (TGFB1), TGFB1 (gene 7040)
The assay is described as follows: LTEA_HepaRG_TGFB1: Life Technologies and Expression Analysis (LTEA) Assay for Transforming Growth Factor (TGFB1) Transporter using HepaRG (AID 2283533). The note with it: mRNA level, 48 h; actives raise or lower the signal. The gist of the method: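 TGFB1 transcript measured by qRT-PCR with normalisation to three housekeeping genes (ACTB, GAPDH, POLR2A); human HepaRG line treated in duplicate for 48 hr with an 8-point series topping at 100 uM, 0.5% DMSO vehicle, bidirectionally fitted.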

Read-out in another assay: TIMP1, TIMP1 (gene 7076)
Description: LTEA_HepaRG_TIMP1: Life Technologies and Expression Analysis (LTEA) Assay for TIMP1 using HepaRG (AID 2283534). The settings on record: mRNA level, 48 h; actives raise or lower the signal. In outline: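 Bidirectional change in TIMP1 transcript versus 0.5% DMSO, measured by TaqMan qRT-PCR with three housekeeping genes for normalization. HepaRG human liver cells dosed 48 h in duplicate, top concentration 100 uM with half-log dilutions.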

Read-out in assay [6]: Tumor necrosis factor receptor 1 (TNFRSF1A), TNFRSF1A (gene 7132)
Description: LTEA_HepaRG_TNFRSF1A: Life Technologies and Expression Analysis (LTEA) Assay for Tumor necrosis factor receptor 1 (TNFRSF1A) using HepaRG (AID 2283535). The note with it: mRNA level, 48 h; actives raise or lower the signal. The gist of the method: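 mRNA measured by qRT-PCR (TaqMan, Fluidigm arrays) against ACTB/GAPDH/POLR2A housekeepers after 48 h chemical exposure of HepaRG cells. Top concentration 100 uM, half-log 8-point series, duplicates; vehicle 0.5% DMSO, both fit directions.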

Read-out in assay [7]: Thyroid Hormone Responsive (THRSP), THRSP (gene 7069)
Description: LTEA_HepaRG_THRSP: Life Technologies and Expression Analysis (LTEA) Assay for Thyroid Hormone Responsive (THRSP) using HepaRG (AID 2283536). The note with it: mRNA level, 48 h; actives raise or lower the signal. The gist of the method: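 Differentiated HepaRG cells treated 48 h in serum-free induction medium with 8 half-log concentrations up to 100 uM (0.5% DMSO), duplicates. THRSP mRNA by TaqMan qRT-PCR normalised to ACTB, GAPDH, POLR2A; bidirectional fit versus DMSO.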

Read-out in assay [8]: Cellular tumor antigen p53 (Homo sapiens) (UniProt P04637)
The assay is described as follows: LTEA_HepaRG_TP53: Life Technologies and Expression Analysis (LTEA) Assay for Tumor Protein P53 (TP53) using HepaRG (AID 2283537). The settings on record: mRNA level, 48 h; actives raise or lower the signal. In outline: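 Read-out is TP53 transcript level by microfluidic qRT-PCR, normalised to three housekeeping genes and fitted bidirectionally against DMSO. Human HepaRG cells received compounds for 48 h, highest concentration 100 uM.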

Read-out in assay [9]: UDP glucuronosyltransferase (UGT1A1), UGT1A1 (gene 54658)
Description: LTEA_HepaRG_UGT1A1: Life Technologies and Expression Analysis (LTEA) Assay for UDP glucuronosyltransferase (UGT1A1) using HepaRG (AID 2283538). The settings on record: mRNA level, 48 h; actives raise or lower the signal. In outline: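 HepaRG cells, 0.5% DMSO vehicle, 48 h exposure in serum-free induction medium to 8-point half-log series topping at 100 uM, in duplicate. UGT1A1 mRNA by Fluidigm qRT-PCR, normalized to ACTB/GAPDH/POLR2A; bidirectional fit versus DMSO.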

Read-out in assay [10]: UDP glucuronosyltransferase (UGT1A6), UGT1A6 (gene 54578)
The assay is described as follows: LTEA_HepaRG_UGT1A6: Life Technologies and Expression Analysis (LTEA) Assay for UDP glucuronosyltransferase (UGT1A6) using HepaRG (AID 2283539). The note with it: mRNA level, 48 h; actives raise or lower the signal. The gist of the method: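 Expression was quantified by TaqMan qRT-PCR on Fluidigm arrays with ACTB/GAPDH/POLR2A normalization and bidirectional fitting against 0.5% DMSO. HepaRG cells (~100,000/well) were treated in duplicate for 48 h at eight half-log concentrations up to 100 uM in serum-free induction medium.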

Read-out in assay [11]: X-box binding protein 1 (XBP1), XBP1 (gene 7494)
The assay is described as follows: LTEA_HepaRG_XBP1: Life Technologies and Expression Analysis (LTEA) Assay for X-box binding protein 1 (XBP1) using HepaRG (AID 2283540). The note with it: mRNA level, 48 h; actives raise or lower the signal. The gist of the method: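 XBP1 transcript by qRT-PCR (housekeeping-normalized: ACTB, GAPDH, POLR2A) after 48 h chemical treatment of HepaRG cells, 8-point half-log series topping at 100 uM, vehicle 0.5% DMSO. Gain and loss of signal fitted relative to DMSO.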

Assay [12] is described as follows: LTEA_HepaRG_LDH_cytotoxicity: Cytotoxicity Assessment in the Life Technologies and Expression Analysis (LTEA) Assay (AID 2283563; active = hit-call score of the fitted dose curve at least 0.9, where 1 is the maximum;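 for AC50: LDH activity released into spent culture medium as a marker of cell death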). In outline:
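LDH release into culture medium read after 48 h chemical treatment of HepaRG cells. Duplicate wells, eight-point half-log series topping at 100 uM, 0.5% DMSO vehicle and baseline.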

Assay [13] can be described thus: ATG_XTT_Cytotoxicity: Cytotoxicity Assessment in the Attagene TRANS-FACTORIAL HepG2 Assay (AID 2283584; active = hit-call score of the fitted dose curve at least 0.9, where 1 is the maximum;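 for AC50: cells exposed to compound for 24 h before reading; active means loss of viability signal versus DMSO baseline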). The gist of the method:
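Viability endpoint from XTT after 24 h chemical exposure of reporter-transfected human HepG2 liver cells; signal loss fitted relative to DMSO negative control.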

A short description of assay [14]: TOX21_p53_BLA_p2_viability: Viability Assessment in the Tox21 HCT-116 p53 Agonism Beta-lactamase Assay, Phase 2 (AID 2283591; active = hit-call score of the fitted dose curve at least 0.9, where 1 is the maximum;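 note: compound exposure lasted 16 h at 37 °C; actives lower the ATP signal meaning cytotoxicity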). The gist of the method:
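HCT116 p53-bla cells, 4000/well, dosed after 5 h plating (217-fold dilution of DMSO stocks) and incubated 16 h at 37C. Viability taken as cellular ATP by CellTiter-Glo luminescence after 30 min RT; signal loss marks cytotoxicity.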

Assay [15] concerns the target Cellular tumor antigen p53 (Homo sapiens) (UniProt P04637). The assay is described as follows: TOX21_p53_BLA_p2_ratio: Tox21 HCT-116 p53 Agonism Beta-lactamase Assay, Ratio, Phase 2 (AID 2283592; active = hit-call score of the fitted dose curve at least 0.9, where 1 is the maximum). The gist of the method: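 Gain-of-signal p53 agonism was scored from the beta-lactamase FRET ratio (460/530 nm, 405 nm excitation) in HCT116 cells treated 16 h at 37C, 5% CO2, with DMSO serving as negative control and baseline.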

Assay [16] in a line: TOX21_p53_BLA_p3_viability: Viability Assessment in the Tox21 HCT-116 p53 Agonism Beta-lactamase Assay, Phase 3 (AID 2283593; active = hit-call score of the fitted dose curve at least 0.9, where 1 is the maximum;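 note: cells exposed to compound for 16 h before reading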). In outline:
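HCT116 cells, 4000/well, dosed 5 h after plating by pin transfer (217-fold dilution from DMSO stock) and incubated 16 h at 37C, 5% CO2. Viability read as ATP luminescence with CellTiter-Glo after 30 min at room temperature.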

The target in assay [17] is Cellular tumor antigen p53 (Homo sapiens) (UniProt P04637). The assay is described as follows: TOX21_p53_BLA_p3_ratio: Tox21 HCT-116 p53 Agonism Beta-lactamase Assay, Ratio, Phase 3 (AID 2283596; active = hit-call score of the fitted dose curve at least 0.9, where 1 is the maximum). The gist of the method:
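HCT116 p53-bla cells (4000/well) given compound in DMSO (217-fold dilution) after 5 h, incubated 16 h at 37C. CCF4-AM substrate 2 h at room temperature; 460/530 nm emission ratio, gain fitted against DMSO.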

The nature of assay [18]: TOX21_p53_BLA_p4_viability: Viability Assessment in the Tox21 HCT-116 p53 Agonism Beta-lactamase Assay, Phase 4 (AID 2283597; active = hit-call score of the fitted dose curve at least 0.9, where 1 is the maximum;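 note: hits lower the luminescence signal meaning cytotoxicity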). The gist of the method: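 Following a 16 h exposure at 37C, the treated HCT116 wells were first read for the FRET ratio. They were then lysed with CellTiter-Glo, and ATP luminescence was recorded after 30 min at room temperature.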
Assay [19] addresses Cellular tumor antigen p53 (Homo sapiens) (UniProt P04637). Description: TOX21_p53_BLA_p5_ratio: Tox21 HCT-116 p53 Agonism Beta-lactamase Assay, Ratio, Phase 5 (AID 2283599; active = hit-call score of the fitted dose curve at least 0.9, where 1 is the maximum). The gist of the method: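 HCT-116 p53-bla cells (4000/well) plated 5 h, dosed with compound (217-fold DMSO dilution) for 16 h at 37 C; CCF4-AM substrate 2 h at room temperature. Activity is the 460/530 nm emission ratio (405 nm excitation), fitted in gain-of-signal direction versus DMSO.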

Cellular tumor antigen p53 (Homo sapiens), sequence (P04637 whole entry, looked up): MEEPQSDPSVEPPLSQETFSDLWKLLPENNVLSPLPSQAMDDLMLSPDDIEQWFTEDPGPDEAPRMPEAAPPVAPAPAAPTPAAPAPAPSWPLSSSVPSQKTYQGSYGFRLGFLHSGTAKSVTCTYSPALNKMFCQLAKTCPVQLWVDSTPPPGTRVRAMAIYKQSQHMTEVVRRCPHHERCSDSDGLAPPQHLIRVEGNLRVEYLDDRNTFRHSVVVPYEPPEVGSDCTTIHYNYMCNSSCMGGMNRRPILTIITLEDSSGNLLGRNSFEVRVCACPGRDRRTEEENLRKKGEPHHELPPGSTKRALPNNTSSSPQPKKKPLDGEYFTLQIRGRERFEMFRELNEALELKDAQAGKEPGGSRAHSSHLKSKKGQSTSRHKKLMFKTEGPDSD
Signal transducer and activator of transcription 3 (Homo sapiens), sequence (P40763 whole entry, looked up): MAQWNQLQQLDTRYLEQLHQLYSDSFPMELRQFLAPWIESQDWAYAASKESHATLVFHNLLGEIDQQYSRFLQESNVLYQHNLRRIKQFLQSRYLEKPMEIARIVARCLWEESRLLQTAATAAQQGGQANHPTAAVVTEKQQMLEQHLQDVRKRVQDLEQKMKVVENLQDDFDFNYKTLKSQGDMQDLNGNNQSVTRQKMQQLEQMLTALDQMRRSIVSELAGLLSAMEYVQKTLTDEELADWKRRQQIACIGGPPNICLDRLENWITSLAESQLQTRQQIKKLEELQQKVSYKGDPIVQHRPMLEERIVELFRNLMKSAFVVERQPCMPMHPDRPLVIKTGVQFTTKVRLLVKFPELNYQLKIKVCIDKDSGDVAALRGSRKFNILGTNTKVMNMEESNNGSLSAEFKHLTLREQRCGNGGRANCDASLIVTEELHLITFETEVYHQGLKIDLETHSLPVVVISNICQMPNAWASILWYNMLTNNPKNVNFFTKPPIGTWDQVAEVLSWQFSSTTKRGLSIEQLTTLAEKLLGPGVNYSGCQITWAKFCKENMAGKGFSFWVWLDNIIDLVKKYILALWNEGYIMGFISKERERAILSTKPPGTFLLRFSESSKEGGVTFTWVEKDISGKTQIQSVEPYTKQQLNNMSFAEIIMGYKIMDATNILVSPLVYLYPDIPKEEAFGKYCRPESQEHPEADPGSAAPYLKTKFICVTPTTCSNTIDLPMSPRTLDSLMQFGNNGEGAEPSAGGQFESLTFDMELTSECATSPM

As to `CCCCc1oc2ccccc2c1C(=O)c1cc(I)c(OCCN(CC)CC)c(I)c1`, the outcome is “inactive” in assay [1]; “inactive” in [5]; “inactive” in the assay with TIMP1, TIMP1 (gene 7076); “inactive” in assay [6]; “inactive” in [11]; “inactive” in assay [13]. In addition, the result in assay [14], in assay [15], in [16], in assay [17] and in assay [19] was inactive. Further, the AC50 in assay [2] was 67.7 µM (active); in assay [3], 70.5 µM (active); in assay [4] it was 55.3 µM (active); in [7], 68.7 µM (active); in assay [8] it was 66.8 µM (active); in assay [9] it was 60.7 µM (active). Moreover, the concentration at half-maximal activity (AC50) in assay [10] is 55.5 µM (active); in assay [12], 57 µM (active); in [14], 59.9 µM (active); in [16], 32.3 µM (active) and 51.8 µM (active); in assay [18], 31.3 µM (active) and 50.9 µM (active) and 23 µM (active).
In the case of `CCCCCCCCCCCC[N+](C)(C)Cc1ccccc1`, the AC50 in [13] was 24.2 µM (active) and 31.9 µM (active).
`CN(Cc1cnc2nc(N)nc(N)c2n1)c1ccc(C(=O)N[C@@H](CCC(=O)O)C(=O)O)cc1`: the outcome in [1] is “inactive”; in [2] it was “inactive”; in [4] it was “inactive”; in assay [5] it was “inactive”; in the assay with TIMP1, TIMP1 (gene 7076) it was “inactive”; in assay [6], “inactive”. Moreover, the outcome in [9], in [10], in [12] and in assay [13] was inactive. Moreover, the AC50 in assay [3] is 0.266 µM (active); in [7], 0.167 µM (active); in assay [11], 0.0944 µM (active).

In general, AC50 refers to the concentration at which the activity in the assay is half-maximal.
